# Granule exo inh: LAMP-1 surface exposure blockers, TALL-104 cells – cell-based, flow cytometry, MLPCN library, primary screen; inhibition, % at 10 µM; TALL-104 LAMP-1 surface exposure; cells stimulated with thapsigargin and PMA; hit rate 0.66% among 360,000;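 active = inhibition above about 55%, limit read from the data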
# Platelet DG rel: inhibitors of platelet dense granule secretion, primary screen, cell-based, MLPCN, human platelets | human platelet-rich plasma, SFLLRN dense granule ATP release, luminescence | inhibition, %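 (compounds screened at 7.5 µM in platelet-rich plasma)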 | hit rate 0.22% among 300,000 | AID 1663, 2009;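 active = mean replicate score, as percent of positive control, at or above 50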
# Rce1 inhib: yeast Rce1p protease inhibitors, primary screen, biochemical, fluorescence, cell-free homogeneous; CAAX prenyl protease 2 (Saccharomyces cerevisiae (strain ATCC 204508 / S288c)), Q03530; yeast membranes, quenched prenylated peptide cleavage fluorescence; calls only; hit rate 0.27% among 290,000;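 active = fall in fluorescence gain of 50% or more versus controls, with final raw signal at or below 3038400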;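 also: plate controls were neutral control wells for no effect and wells lacking membranes for full effect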
# PfM18AAP inh-1: PfM18AAP inhibitors, malaria aminopeptidase, primary screen, biochemical, QFRET, recombinant enzyme; M18 aspartyl aminopeptidase (Plasmodium falciparum 3D7); inhibition, % at 7.35 µM; hit rate 1.2% among 290,000; H-Glu-NHMec fluorogenic cleavage;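 active = inhibition above the campaign mean inhibition over all tested compounds plus 3 SD, cut at about 28% in these data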;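 also: 0% = plate median of test compound wells and 100% = 2 mM ZnCl2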
# ABHD5 PLIN5 PPI: ABHD5-PLIN5 interaction inhibitors, primary screen, cell lysate, split luciferase complementation, luminescence; Perilipin-5 (Homo sapiens) + 1-acylglycerol-3-phosphate O-acyltransferase ABHD5 (Homo …; hit rate 0.78% among 360,000; AID 602281, 2012; inhibition, % at 4 µM; Split G. princeps luciferase complementation, 4 h;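 active = inhibition above the mean inhibition across every tested compound plus 3 SD, cut at about 22% in these data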;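 also: 0% = DMSO only wells and the 100% control is not disclosed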
# PfM18AAP inh-2: PfM18AAP inhibitors, malaria aminopeptidase, confirmation, biochemical, QFRET, recombinant enzyme, triplicate; inhibition, % at 7.35 µM; H-Glu-NHMec fluorogenic cleavage; hit rate 28% among 2,400; shares compounds with PfM18AAP inh-1;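 active = mean inhibition over replicate wells above the hit cutoff set for the earlier primary screen, cut at about 29% in these data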;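 also: 0% = median of test compound wells and 100% = 2 mM ZnCl2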
# CTSL1 confirm: cathepsin L1 inhibitors, retest, confirmation, counter-screen for PFM18AAP inhibitor project, biochemical, QFRET, triplicate; shares compounds with PfM18AAP inh-1; purified cathepsin L1, Z-Leu-Arg-MCA fluorescence; inhibition, % at 5.96 µM; 2,400 tested, under 10 active; AID 2178, 2009;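 active = average inhibition across replicates above the hit cutoff set in the earlier primary screen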;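 also: 0% = median of test compound wells and 100% = Z-Phe-Ala-diazomethylketone 1 µM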
# Target sequence (P07711 whole entry, looked up): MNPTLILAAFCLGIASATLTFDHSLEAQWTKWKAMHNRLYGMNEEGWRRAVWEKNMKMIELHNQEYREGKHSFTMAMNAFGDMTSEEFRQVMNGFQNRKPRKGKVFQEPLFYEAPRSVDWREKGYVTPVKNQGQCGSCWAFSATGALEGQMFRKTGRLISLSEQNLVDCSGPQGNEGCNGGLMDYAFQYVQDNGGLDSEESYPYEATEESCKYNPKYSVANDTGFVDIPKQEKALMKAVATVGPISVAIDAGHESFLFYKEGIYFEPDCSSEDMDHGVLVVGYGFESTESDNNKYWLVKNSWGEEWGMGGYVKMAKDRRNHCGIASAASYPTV
# * marks the source's active call; other numbers are inactive results; i = inactive; / = not tested or not shown. Compounds with a hit are over-represented: about 2.6% of the library has one in this group of screens.
SMILES,Granule exo inh,Platelet DG rel,Rce1 inhib,PfM18AAP inh-1,ABHD5 PLIN5 PPI,PfM18AAP inh-2,CTSL1 confirm
COC(=O)C(C)Sc1n[nH]c(=S)s1 (stereo not given),1,-4,i,37*,-14,-24,-1
NC(=S)NNc1ccnc2cc(Cl)ccc12,1,1,i,55*,-4,28*,4
S=C(Nc1ccccn1)c1ccccn1,1,12,i,36*,-11,-23,2
CNC(=O)/C(C#N)=C/c1c(N(Cc2ccccc2)Cc2ccccc2)nc2ccccn2c1=O,-5,-11,i,1,3,/,/
CCOC(=O)c1c(C)[nH]c(/C(C)=N/O)c1C,-2,-2,i,6,-8,/,/
Clc1ccc2c(c1)C(N1CCNCC1)Cc1ccccc1S2 (stereo not given),73*,0,/,10,33*,/,/
C=C1C(=O)C23CCC4C(C)(C(=O)OC)CCCC4(C)C2CCC1(O)C3 (stereo not given),-7,/,/,/,72*,/,/
Cc1ccc(NC(=O)Nn2cnnc2)c(C)c1,1,-2,i,57*,19,36*,0
Cc1ccc(CNC(=O)c2ccc(CN3CCOCC3)cc2)cc1,0,-4,i,4,-3,/,/
Cc1cccn2c(=O)c3cc(C(=O)NCc4ccco4)c(=N)n(CCOCCO)c3nc12,2,-10,i,29*,18,/,/
Cc1ccc(NC(=O)NNC(=O)c2cccs2)cc1,-1,-6,i,51*,4,27,3
CN1/C(=C\C(=O)CSc2ncn[nH]2)C(C)(C)c2ccccc21,2,-1,i,66*,-3,16,2
O=C(N/N=C/c1cccnc1)C12CC3CC(CC(C3)C1)C2,-2,-2,/,5,-5,/,/
CCN(CC(=O)NCc1cccs1)CC(=O)Nc1ccccc1C,2,/,/,/,-5,/,/
CC(=O)Sc1nc(-c2ccccc2)[nH]c1S(=O)(=O)c1ccc(C)cc1,/,2,i,55*,/,5,-5
C=CCNC(=O)c1sc(=S)n(-c2ccc(C(=O)OCC)cc2)c1N,2,-11,i,42*,7,-4,0
CCCOc1ccc(NC(=O)CC2C(=O)Nc3ccccc3N2CC(=O)N2CCCC2)cc1 (stereo not given),0,/,/,/,2,/,/
COc1ccc(NC(=O)C2CCCO2)cc1 (stereo not given),-1,-1,i,-5,2,/,/
O=C(NC1CCCCC1)C(c1ccc2ncccc2c1)N(Cc1ccc2c(c1)OCO2)C(=O)c1cccs1 (stereo not given),-1,5,i,-2,-12,/,/
O=C(CCn1c2c(c3ccccc31)CCCC2)NNC(=O)c1ccccc1C(=O)O,0,1,i,-4,1,/,/
CCOc1ccc(C(=O)NCC(=O)OC(C)C(=O)NCc2ccco2)cc1OCC (stereo not given),3,3,i,4,5,/,/
COc1ccc(NC(=O)CN(Cc2ccccc2)S(C)(=O)=O)cc1,-5,2,i,-2,3,/,/
O=C(COc1cccc(C(F)(F)F)c1)N1CCN(c2ccc(O)cc2)CC1,2,0,i,33*,3,-24,4
Nc1ccc(C(=O)Nc2nc3ccccc3s2)cc1,-5,5,i,3,13,/,/
CC(C)=NNc1nc2c(c(=O)[nH]c(=O)n2C)n1CCCc1ccccc1,-5,5,i,36*,-4,-29,-7
O=C(Nc1cccc(NC(=O)c2ccc(Br)o2)n1)c1ccc(Br)o1,-4,-6,/,5,-5,/,/
O=C(NNC(=S)Nc1ccccc1)NNC(=S)Nc1ccccc1,0,2,i,39*,-7,60*,-5
Cc1ccc(NC(=O)COC(=O)c2cc(=O)c3ccccc3o2)cc1F,-2,/,/,/,-1,/,/
Nc1nc(-c2cc(O)ccc2[N+](=O)[O-])cc(-c2ccccc2)c1[N+](=O)[O-],1,1,i,46*,1,-37,-2
CCCCCC(=O)NNC(=S)NC(=O)c1cccc([N+](=O)[O-])c1,-1,-12,i,35*,-7,-6,1
